The record followed here is PubChem BioAssay AID1508600 (Functional Genomics Laboratory (NCATS/FGL), 2020).

Out of some 53,000 sequences screened, about 3,700 (7%) were called active. Many of the other results were omitted from the sample, so actives are more common in it than they were. Values without a mark were called inactive.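 Rule for the calls: active = gene knockdowns whose robust z-score for IL-1 alpha signal is at least 2 or at most -2, so actives lie on both sides; inactive = the rest.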

The nature of the assay: Components of the Cytosolic LPS Sensing Pathway: Gene Identification via Genome-wide siRNA Screen.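 Note: robust z of the log signal after scaling to non-targeting control siRNA wells of the plate.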 The following applies: RAW264.7 macrophages, IL-1a HTRF, actives lie on both sides, screened at 100 nM (by protocol), cells primed 5 h with Pam3CSK4 first. In short, it runs like this: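 Read-out: IL-1a HTRF on supernatant, divided by plate negative-control median ×100, log-transformed and converted to robust z-score. Cells were RAW264.7 given 100 nM siRNA, Pam3CSK4-primed 5 hours, then LipidA-transfected 24 hour.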
(TR-FRET usually uses a lanthanide donor and a delayed reading to cut background.)
Take GGCAAGAUCCACAAUGAUGTT against Lgals2: the z-score was -0.996.
GGAUCCGUUUUGGUGGAAUTT against Enpp4: the z-score is 0.255.
GGCUGGUUACCUGCAUAAGTT against Sh3bp2: the z-score was 0.225.
In the case of GGAAACCAUUGAAGAUGUUTT against Psmd13, the z-score was -1.2.
As to GGCUGACACAAGAUGGCUGTT against Ebpl, the z-score was 2.41 (active).
Next, GGCCUUGUUUUUAAGUAAATT against Atp12a: -0.178.
Regarding GGAUUUAUUUCCGAUUCGATT against Nalcn, the z-score is -0.0152.
As to GGUUCCAACAAUUGUAAAGTT against Chl1, the z-score is -0.00378.
On to GGAGAUCUCAGAGAGUGAGTT against Atn1, for which the z-score is -2.52 (active).
On to CCCAUUAGAUGCUGAAUAUTT against Stmn1, for which the z-score was 0.139.
Take GGGAAGCCUUUUUUAUCGGTT against V1rb5: the z-score was 0.838.
The figure for GGAACUAUCACGUGUUCUATT against Myo7a is 0.837; for GCGGACUACUAUGCUAAAGTT against Tgfb1 it is 1.08.
As to GGCAAAGCACCUUUAUCUGTT against G430095P16Rik, the z-score was -0.664.
Take GGCCAGGUAUAAAUAUAUATT against Dusp8: the z-score was 4.51 (active).
GCUACAUCGCUCUUAUAGCTT against Foxl1: the z-score was 0.0236.
Next, GGCAUUGGUUCCUACAAGATT against Gm773: -0.118; GGUGGUUAUGAUCUAUGAUTT against Dazap1: -1.43.
As to GGCCUUGUAUAAAACACAUTT against Pah, the z-score is 0.293.
GGAAAUCUACAUCAUGGCUTT against Ift140: the z-score was -2 (active).
Next, GGUUGUUAUGGUCUCAUAUTT against Lrrc40: -0.62.
Take GCCUGAUAGUGCAGAAACATT against Rabl2: the z-score was -0.233.
Next, GGCCAUUCACGUUUUACUCTT against Ric8b: -1.02.
In the case of GGCAUGGACAUUGAUGACATT against Dnajb1, the z-score was -0.834.
The figure for “AAACCAUACUUGAAAGAAATT against Olfr943” is -0.36; for GCUGACCGGCAUUUACCAUTT against Mcm2 it is 2.78 (active).
As for GCUGUUAACUAUCUGGAUATT against Prokr1, the z-score was 0.59.
Regarding GCCCUUCGUGAUGAAGAAUTT against B4galt3, the z-score was 0.829.
On to GGACCAACUACACACUACGTT against Grik5, for which the z-score is 0.334.
Regarding GGUCACAGACAUUCCCGAATT against Atad2, the z-score is -2.89 (active).
Consider CCAUCGUCCAAAGUACAUGTT against Rbp4, for which the z-score was -1.39.
For the sequence GGACAUGAAGAUCAAGUCCTT against Rps2, the z-score is -0.109.
Take CGCACAUGUAGUUAAUAAATT against Iqcg: the z-score is -0.96.
Regarding CCAUCUUGACAUCUCGUGUTT against Olfr592, the z-score is -1.9.
Consider GGAGCACAGAAAACACAAGTT against Ncan, for which the z-score is 3.41 (active).
GGACAUUUGAUAUUGAAGATT against B3gnt2: the z-score is -1.88.
The figure for GGAACAUCUUCAAAGAAGATT against Minar1 is -0.963.
On to “GGACUCCUCCCAAGACGAATT against Avil”, for which the z-score is -0.118.
Take GCGUAUUUUAUGGAUGAAATT against Nfkbiz: the z-score is -2.42 (active).
The figure for GCAAUUCAGGUUUACUACATT against Fgg is 0.00733; for GCGUGAACCGUUUGAUGAGTT against 9030612E09Rik it is 1.04; for GGGCGAUGAAGAAGAGAAATT against Smad1 it is -0.443.
Consider “GCCAAACGCAUCAUGGAAATT against Arglu1”, for which the z-score is -0.59.
Consider GCUUAGAUCUUACCCACCCTT against Ptcra, for which the z-score is 2.52 (active).
Regarding CCUCAAAAUGGCUAUGGACTT against 1520401A03Rik, the z-score was 0.587.
With “GGCUGAAGAUCACCAAGAATT against Neurl1a”, the z-score was -0.869.
On to CCAAGGGUCACCUAUUUUUTT against Kcna5, for which the z-score was 1.97.
Regarding GGACUAAGAUUUGUGUUAGTT against Ccdc127, the z-score is 2.15 (active).
The figure for CGAUCCAUGUUGUAAGCGCTT against Adam39 is 0.347.
Turning to CCGAUAAAAGAUGACCUCATT against D17H6S56E-5, the z-score is -0.241.
Regarding GCCAAGGACUCAGUGAAUGTT against Iqsec2, the z-score was -1.19.
Regarding GGAUAUGUCGGAAAAAGCCTT against Cfh, the z-score was 0.271.
As to GGGCGAAAACCAUUCAAAUTT against Zfp112, the z-score was 3.38 (active).
On to GGCUCAAGCUAUGAAGAGATT against Gstm4, for which the z-score is -0.195.
The figure for GGAAUUUAUUCACCCAGACTT against Sirt2 is -1.51; for GGAAAAAAUGGAAAACUGGTT against Polr1b it is -0.965.
Turning to GCAGUUAUAUGCUCAAGAUTT against Pik3r3, the z-score is 0.0211.
Regarding GGCCUCUUCACUUAUGUAUTT against Inha, the z-score was -0.22.
The figure for “CGCACUUUGGCUUGUAAUUTT against Smad6” is 0.327.
Take GGGUCUUAUGGAAGUGUUUTT against Stk3: the z-score is 7.27 (active).
As to GGCAGACAAGUUGUUAAAATT against Nusap1, the z-score was -0.913.
For the sequence GGAAGAAAAGACUUAUCGUTT against Jkamp, the z-score was -0.663.
As to GGCAUAAACCUUCUUGCUCTT against Ccl22, the z-score is -0.221.
As for GGAUGAAAGUUGUAUGUAUTT against Ctsk, the z-score is -0.606.
Regarding GGUCACCCUGUUUAGGCCUTT against Fgd3, the z-score was 0.571.
Next, CCUGGCACUCAUAGUAUACTT against Tm6sf2: -2.33 (active); GGACCAGGUCCGUUGGAAUTT against Efna1: 0.636; GGAUGGAACAUAUGAUUAGTT against Vmn1r234: 0.653.
